Measurements as given in ChEMBL document CHEMBL3988442, “University of Dundee, Small-Polar-MMV Screening Library” (2021).

Assays:
Format in all cases: functional
Parameters in all cases: scale not given: direction of the effect not stated beside the values
Details in all cases: 30 µM
[1] = target: T1, Aspartate--tRNA(Asp/Asn) ligase (Mycobacterium tuberculosis (strain ATCC 25618 / H37Rv)) (UniProt P9WFW3); assay: Assay for Asp RNA synthetase-1 from Mycobacterium tuberculosis; further: in the data most compounds retested in dose-response had high values
T1 sequence (whole entry): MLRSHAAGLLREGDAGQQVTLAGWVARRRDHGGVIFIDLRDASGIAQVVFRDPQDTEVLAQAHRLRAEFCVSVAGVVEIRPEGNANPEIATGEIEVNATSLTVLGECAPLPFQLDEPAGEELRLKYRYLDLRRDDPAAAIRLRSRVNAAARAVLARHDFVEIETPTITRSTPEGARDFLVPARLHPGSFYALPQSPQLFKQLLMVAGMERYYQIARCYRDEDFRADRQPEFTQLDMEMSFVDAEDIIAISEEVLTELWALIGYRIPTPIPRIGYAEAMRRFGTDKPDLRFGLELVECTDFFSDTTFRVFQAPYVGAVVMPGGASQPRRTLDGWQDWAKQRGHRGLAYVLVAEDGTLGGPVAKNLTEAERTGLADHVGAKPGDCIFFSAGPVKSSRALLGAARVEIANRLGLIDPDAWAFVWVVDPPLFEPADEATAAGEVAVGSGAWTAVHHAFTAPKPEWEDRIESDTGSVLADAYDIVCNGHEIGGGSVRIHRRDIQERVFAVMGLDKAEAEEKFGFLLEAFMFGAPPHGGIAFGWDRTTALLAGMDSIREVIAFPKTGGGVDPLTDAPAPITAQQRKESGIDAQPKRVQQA

[2] = target: Shiga toxin 2 (Escherichia coli O157:H7) (UniProt P09385+P09386); assay: E. coli 0.157:H7 Shiga Toxin SOP - stx2 screening assay
[3] = target: AMP-activated protein kinase, AMPK (Homo sapiens) (UniProt P54646+O43741+P54619+Q9UGJ0+Q9Y478+Q13131+Q9UGI9); assay: AMP-dependent Kinase enzyme assay. An in vitro enzyme assay that detects ADP turnover that is directly proportional to AMPK activity. This uses naive AMPK that is activated during the assay with MK-8722

In the case of CN(C)c1cc(CNC(=O)c2cn(-c3ccc(F)cc3)nn2)ccn1, the Percent Effect [1] is reported as 1.09% and the Percent Effect [2] is reported as 6.86%.

With Cc1csc(N2CCN(C(=O)CCc3ccccn3)CC2)n1 the Percent Effect [1] was 5.27% and the Percent Effect [2] was 20.4%.

With CC(C)Oc1ccccc1C1CC(=O)Nc2c1cnn2C (stereo not given) the Percent Effect [1] was 2.79% and the Percent Effect [2] was -6.39%.

Work on COCCC(=O)N1CCC2(COCc3cnc(-c4ccccc4)nc32)C1 (stereo not given) yielded a Percent Effect [1] of -4.87% and a Percent Effect [2] of -3.09%.

For CCOc1cccc(C(=O)NCCC(=O)Nc2ccncc2)c1, the Percent Effect [1] was -3.32% and the Percent Effect [2] was -80.5%.

Molecule CCc1nc(CN2CCCN(C(=O)COCC3CC3)CC2)cs1 has a Percent Effect [1] of -3.19% and a Percent Effect [2] of -49.1%.

With COCCOCc1cccc(NC(=O)N2CCCC2c2ccncc2)c1 (stereo not given) the Percent Effect [1] was -1.56% and the Percent Effect [2] was 18.6%.

With COc1c(C2CCCN2CC(=O)Nc2cc(C)no2)c(C)nn1C (stereo not given) the Percent Effect [1] was 2.74% and the Percent Effect [2] was 12.9%.

CC(C)Cc1noc(CN2CCN(CCOc3ccc(Cl)cc3)CC2)n1 was tested, and the Percent Effect [1] was 0.745% and the Percent Effect [2] was 10.8%.

C=C(C)CN(Cc1cccc(O)c1)C1CCC(O)CC1 (stereo not given) was tested, and the Percent Effect [1] was 5.8% and the Percent Effect [2] was 18.1%.

CCc1nc(C2CCCN2C(=O)C2=COCC2)no1 (stereo not given) showed a Percent Effect [1] of -0.485% and a Percent Effect [2] of -3.44%.

For CNC(=O)[C@H]1C[C@H]2OCC[C@H]2N(Cc2cccc3ccccc23)C1, the Percent Effect [1] was 0.598% and the Percent Effect [2] was -15.6%.

In the case of O=C(NCCN1CCOCC1)c1n[nH]c(=O)c2ccccc12, the Percent Effect [1] is reported as -2% and the Percent Effect [2] is reported as -29.3%.

CC1=Nc2c(c(=O)[nH]n2C2CCOCC2)C(c2cccc(Br)c2)S1 (stereo not given) gave a Percent Effect [1] of 0.0871% and a Percent Effect [2] of 15%.

COc1ccc(CN2CCN(C(C)c3nc(C4CC4)no3)CC2)cc1 (stereo not given) showed a Percent Effect [1] of -3.61% and a Percent Effect [2] of 0.241%.

Cn1cnnc1C1CCCN(C(=O)NCc2ccc3c(c2)OCO3)C1 (stereo not given) showed a Percent Effect [1] of -2.83% and a Percent Effect [2] of 7.83%.

FC(F)(F)c1nc(C2CCNCC2)no1 was tested, and the Percent Effect [3] was 5.73%.

Molecule N#Cc1ccccc1N1CCCN(C(=O)CCn2cccn2)CC1 has a Percent Effect [1] of -10.7% and a Percent Effect [2] of 3.42%.

Molecule CN(C)CC1CSCCCN1C(=O)c1ccc(C(C)(C)C)cc1 (stereo not given) has a Percent Effect [1] of -2.32% and a Percent Effect [2] of 10.3%.

O=C(NCCOc1cccc(Cl)c1Cl)N1CCC2(CC1)OCCO2 showed a Percent Effect [3] of 1.62%.

In the case of CC(C)Cc1cc(NC(=O)c2ccc[nH]2)n(C)n1, the Percent Effect [1] is reported as -0.121% and the Percent Effect [2] is reported as 7.24%.

CSc1ccccc1C(=O)C1CCCN(Cc2cc(C(C)C)[nH]n2)C1 (stereo not given) was tested, and the Percent Effect [3] was 6.61%.

Cc1ccoc1C(=O)N1C[C@H]2CCC[C@@]2(COCc2ccncc2)C1 showed a Percent Effect [1] of 6.22% and a Percent Effect [2] of -14.5%.

CCOCC(=O)N1C[C@@H](O)[C@H](N(C)Cc2ccc(OC)cc2)C1 showed a Percent Effect [1] of -0.849% and a Percent Effect [2] of 14.7%.

COc1ccc(NC(=O)CCN2CC=C(c3cnn(C)c3)CC2)cc1Cl was tested, and the Percent Effect [3] was 12.5%.

With O=C(NCc1cn2c(n1)CN(CC1CCOCC1)CC2)C1CCC1 the Percent Effect [1] was 0.662% and the Percent Effect [2] was -18.2%.

With Cn1c(NCC(O)c2ccc(F)cc2F)c(C#N)c(=O)n(C)c1=O (stereo not given) the Percent Effect [1] was -5.91% and the Percent Effect [2] was -8.41%.
